According to the supplement of paper PMC3545927:
The other results are listed elsewhere or left out. The true hit rate is not given.

Biological target: furin, P09958
Assay: furin cleavage Z-score vs untreated control; higher = more cleavage, active = 3.5 or more, inactive = 1 or less, 8 variable residues between constant flanks
Procedure, shortened: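 Magnetic beads held 8-mer peptides by the N-terminus, each fused to a cDNA oligonucleotide, and purified furin was added for 7.5, 15 or 30 min. Released DNA was sequenced after PCR adapter tagging. The cleavage Z-score is the log count relative to furin-free reactions, lowess-adjusted and divided by median absolute deviation.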
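Note: purified furin at 1:10 enzyme:substrate in 50 mM HEPES pH 7.5.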

Sequence of furin, P09958 (P09958 whole entry): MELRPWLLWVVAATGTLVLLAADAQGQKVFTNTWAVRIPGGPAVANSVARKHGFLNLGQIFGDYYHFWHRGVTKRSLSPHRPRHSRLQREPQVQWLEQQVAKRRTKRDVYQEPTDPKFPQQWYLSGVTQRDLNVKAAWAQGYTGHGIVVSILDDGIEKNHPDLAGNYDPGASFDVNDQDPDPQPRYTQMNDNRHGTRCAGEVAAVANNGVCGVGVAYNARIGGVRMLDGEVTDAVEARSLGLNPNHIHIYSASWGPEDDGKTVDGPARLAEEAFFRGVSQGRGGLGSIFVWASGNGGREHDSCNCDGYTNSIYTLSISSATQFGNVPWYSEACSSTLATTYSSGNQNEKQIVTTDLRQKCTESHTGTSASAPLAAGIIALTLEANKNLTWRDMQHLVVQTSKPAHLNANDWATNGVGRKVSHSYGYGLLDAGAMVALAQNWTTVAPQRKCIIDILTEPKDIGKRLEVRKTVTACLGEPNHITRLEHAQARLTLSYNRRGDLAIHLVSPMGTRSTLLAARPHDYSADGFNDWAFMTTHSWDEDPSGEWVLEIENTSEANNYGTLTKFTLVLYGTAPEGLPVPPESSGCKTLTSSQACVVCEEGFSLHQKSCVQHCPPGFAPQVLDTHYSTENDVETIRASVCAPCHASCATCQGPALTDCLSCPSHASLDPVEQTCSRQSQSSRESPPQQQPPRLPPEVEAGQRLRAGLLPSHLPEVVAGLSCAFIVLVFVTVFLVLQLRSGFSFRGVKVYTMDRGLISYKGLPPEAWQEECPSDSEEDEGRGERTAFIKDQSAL

Row | Sequence | furin cleavage Z-score (7.5 min) | furin cleavage Z-score (15 min) | furin cleavage Z-score (30 min)
1 | CAGLEVVTSTAGNASASA [HC2276] | 1.36 | -0.694 (inactive) | -0.958 (inactive)
2 | CASILGIGTVAGNASASA [HC823] | -0.809 (inactive) | 0.141 (inactive) | -0.562 (inactive)
3 | CAAYAQQTRGAGNASASA [HC676] | 0.0125 (inactive) | 0.047 (inactive) | 1.9
4 | CAKAVDFIPVAGNASASA [HC756] | -0.823 (inactive) | -0.464 (inactive) | -0.656 (inactive)
5 | CATPGLPVCQAGNASASA [HC933] | 0.0348 (inactive) | -0.269 (inactive) | 0.151 (inactive)
6 | CATPQRLRRQAGNASASA [FS-570] | 7.8 (active) | 8.92 (active) | 4.33 (active)
7 | CAEVVTSTWFAGNASASA [HC2247] | -0.0997 (inactive) | 1.76 | 0.942 (inactive)
8 | CAIFLRLKRRAGNASASA [FS-800] | 3.63 (active) | 3.18 | 3.43
9 | CAREQRERRRAGNASASA [FS-1155] | 0.997 (inactive) | 2.01 | 2.01
10 | CAAMRRLKRRAGNASASA [FS-1304] | 8.73 (active) | 7.83 (active) | 8.17 (active)
11 | CAETRRERRRAGNASASA [FS-1121] | 3.87 (active) | 4.13 (active) | 4.7 (active)
12 | CARFLRHTGRAGNASASA [FS-1701] | 2.28 | 1.08 | 0.702 (inactive)
13 | CALRRRLKRRAGNASASA [FS-361] | 7.56 (active) | 7.31 (active) | 5.73 (active)
14 | CASDVVCCSMAGNASASA [HC2117] | 1.61 | -1.16 (inactive) | 0.074 (inactive)
15 | CAMEEGSQHLAGNASASA [HC2] | -0.0457 (inactive) | -0.462 (inactive) | 1.87
16 | CAYVTGMTTDAGNASASA [HC1211] | -0.923 (inactive) | -0.868 (inactive) | -1.18 (inactive)
17 | CAQDAVSRTQAGNASASA [HC900] | -0.887 (inactive) | -1.13 (inactive) | -1.41 (inactive)
18 | CADLEVVTSTAGNASASA [HC2271] | -1.06 (inactive) | 0.142 (inactive) | -0.409 (inactive)
19 | CAGYIPLVGAAGNASASA [HC228] | -0.438 (inactive) | -0.464 (inactive) | -0.124 (inactive)
20 | CALEHRRMRRAGNASASA [FS-349] | 11 (active) | 10.5 (active) | 9.29 (active)
21 | CALRRRMRRRAGNASASA [FS-1368] | 3.44 | 4.48 (active) | 4.37 (active)
22 | CASTPCSAGLAGNASASA [HC2556] | -0.924 (inactive) | -0.11 (inactive) | -0.471 (inactive)
23 | CAWEECSQHLAGNASASA [HC1668] | 2.53 | 0.743 (inactive) | 0.0767 (inactive)

Row | Sequence | furin cleavage Z-score (7.5 min) | furin cleavage Z-score (15 min) | furin cleavage Z-score (30 min)
24 | CAGTPCSAHLAGNASASA [HC2476] | -0.662 (inactive) | -0.917 (inactive) | -0.0259 (inactive)
25 | CAATPCSGSWAGNASASA [HC1823] | -0.934 (inactive) | -0.493 (inactive) | -0.88 (inactive)
26 | CAEHVTSTWVAGNASASA [HC2175] | -1.96 (inactive) | 1.55 | 0.829 (inactive)
27 | CARLRRVVGQAGNASASA [FS-1747] | 0.978 (inactive) | -0.277 (inactive) | 1.66
28 | CARLRRDTQQAGNASASA [FS-2494] | 8.34 (active) | 9.45 (active) | 7.24 (active)
29 | CARLRREPGGAGNASASA [FS-2713] | -0.934 (inactive) | -0.299 (inactive) | -0.815 (inactive)
30 | CARLRRVSHQAGNASASA [FS-1861] | -2.01 (inactive) | 0.557 (inactive) | 1.98
31 | CARLRRQKLSAGNASASA [FS-2576] | 0.0621 (inactive) | 0.201 (inactive) | -0.745 (inactive)
32 | CARDRRMMSQAGNASASA [FS-2653] | 0.37 (inactive) | 0.534 (inactive) | 0.367 (inactive)
33 | CARIRRRASQAGNASASA [FS-2032] | 3.16 | 3.54 (active) | 4.94 (active)
34 | CARLRRAADHAGNASASA [FS-2712] | 8.97 (active) | 8.17 (active) | 7.64 (active)
35 | CARLRRRTSHAGNASASA [FS-2716] | 1.21 | 1.27 | 4.1 (active)
36 | CARLKRIISHAGNASASA [FS-2706] | 0.518 (inactive) | -1.37 (inactive) | -0.856 (inactive)
37 | CAMEECSQHSAGNASASA [HC1777] | 2.1 | 0.565 (inactive) | 0.168 (inactive)
38 | CAPPEELKFQAGNASASA [NG7] | -0.102 (inactive) | -1.12 (inactive) | 0.127 (inactive)
39 | CARANRIVNAAGNASASA [FS-2392] | 0.0348 (inactive) | -1.24 (inactive) | -1.84 (inactive)
40 | CATFWAKHMWAGNASASA [HC1040] | 0.313 (inactive) | -0.474 (inactive) | 0.00738 (inactive)
41 | CARLRRRASQAGNASASA [FS-2995] | 2.66 | 4.61 (active) | 4.94 (active)
42 | CARLRRTMLVAGNASASA [FS-2996] | 0.457 (inactive) | -0.166 (inactive) | 0.463 (inactive)
43 | CARLRRASWVAGNASASA [FS-3197] | 1.44 | 1.96 | 4.56 (active)
44 | CARLRRILEVAGNASASA [FS-2433] | -1.97 (inactive) | -0.173 (inactive) | 0.88 (inactive)
45 | CARLHRFDSQAGNASASA [FS-2569] | -0.521 (inactive) | 0.134 (inactive) | 0.911 (inactive)
